± gives the standard deviation.
System: MILI (PIWIL2) piRISC loaded with piRNA #1 (26 nt)
Assay: pre-steady-state target cleavage rate (min^-1); guide: piRNA #1 5'p-UGAGGUAGUAGGUUGUAUAGUAUCCA; MIWI and MILI are mouse PIWI proteins and EfPiwi is from a freshwater sponge; tags in brackets are library labels; higher = faster piRNA-guided slicing of the target
Details: auxiliary factor: 500 nM mouse GTSF1
Summary of the method: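 Sequencing of uncleaved targets, normalised to depth and to weakly complementary targets, was the readout of this Cleave-'n-Seq assay. A transcribed, DNA-blocked target RNA library (0.1 nM) was mixed with 1 nM active affinity-purified piRISC carrying one synthetic guide, with or without 500 nM GTSF1 partner protein, in HEPES–potassium acetate buffer at 33 °C for 0–8 or 0–960 min. Three trials were pooled, k3 was capped at 0.0001 min^-1, and a burst-and-steady-state fit gave the pre-steady-state cleavage rate.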

Sequence	pre-steady-state target cleavage rate
GGAGACCUAUGAAUACUACCUACUACGUCA	0.00344 ± 0.0026
GGAGACCUAUGAUAACAACCUACGACCUCA	0.0039 ± 0.0025
GGAGACCUAACUAUACAACCUACAACCUGA	0.00865 ± 0.0074
GGAGACCUAUGUAUCACAACCUACUACCUCA	0.0102 ± 0.003
GGAGACCUUACUAAUCAACCUACUACCUCA	0.11 ± 0.016
GGAGACCUAUGAUUACAACCUACUACACUCA	0.00616 ± 0.0025
GGAGACCUAAGUAUACUACCUACUACCUCA	0.0377 ± 0.0069
GGAGACCUAUGUUUACAACCUACUUCCUCA	0.0114 ± 0.0056
GGAGACCUAUGAUAUGUUGCUACUGACCUCA	< 0.0001
GGAGACCUAUGUAUACAACCUACUAUCUCA	0.0416 ± 0.0058
GGAGACCUAUGUAUACAUGGAUGAUGGAGA [g14:g19:cont:t1A]	< 0.0001
GGAGACCAUACUAUACAACCUAGAUCCUCA	0.0232 ± 0.0082
GGAGACCUAUCUAUACAUCCUACUAGCUCA	0.125 ± 0.019
GGAGACCUAUCUUUACAUCCUACUACCUCA	0.104 ± 0.013
GGAGACCUAACUAUACAUCGUACUACCUCA	0.0246 ± 0.0074
GGAGACCUAUGAAUACAACCUACUAGCUCA	0.00444 ± 0.0022
GGAGACCUAUGAUAUGUUGCUAGAUCCUCA	< 0.0001
GGAGACCUAUCUUUAGAACCUACUACCUCA	0.0437 ± 0.0095
GGAGACCUAACUAUACAAGCAACUACCUCA	0.00654 ± 0.0041
GGAGACCUAUGAUAUGUUCCUACUACCUCG [g2:g12:cont:t1G]	< 0.0001

Sequence	pre-steady-state target cleavage rate
GGAGACCAUACUAUACAAGCUACUACCACA	0.32 ± 0.02
GGAGACCUAUGAAUACUACCUACUACCUCA	0.0049 ± 0.0017
GGAGACCUAUGAUUACUACCUACAACCUCA	0.00398 ± 0.0024
GGAGUGGAUACUUUACAACCUACUACCUGA	0.0844 ± 0.011
GGAGACCUAUCUAUACAACUACUACCUCA	0.00292 ± 0.0024
GGAGACCUAACAUUACAACCUACUACCUCA	0.0283 ± 0.0089
GGAGACGAUACUAUACUACCUACUAGCUCA	0.124 ± 0.018
GGAGACGAUACUAUAGUUCCUACUACCUCA	0.161 ± 0.012
GGAGACCUAUGAUAUCAACCUAUCUACCUCA	0.00534 ± 0.002
GGAGACCUAUGAUAUGUACCUACUAGCACA	< 0.0001
GGAGACCUAUGUAUACAUCCUUCUACCUCA	0.00859 ± 0.0018
GGAGACCUUACUUUACAACCUACAACCUCA	0.0873 ± 0.013
GGAGACCUAUGAUAACAACCUACUACUUCA	0.00299 ± 0.0028
GGAGACGAUACAAUACAACCUACUUCCUCA	0.126 ± 0.024
GGAGACCUUACUAUACAACCUACUAACUCA	0.0948 ± 0.017
GGAGACCAAUGUAUACAACCUACUACCUCA	0.0592 ± 0.01
GGAGACCUUACUAUACUACCUUCUACCUCA	0.0109 ± 0.0029
GGAGACCUAUGUAUACAACCUACUACAUCA	0.0269 ± 0.0059
GGAGACCUAUCUAUACAACCUACGUACCUCA	0.0605 ± 0.012
GGAGACCUAACUACACAACCUACUACCUCA	0.166 ± 0.039
